From PubChem BioAssay (Tox21)
Several values for one entry are separate records, joined by “and”; a condition that tells them apart may be missing. Identical values can stand only once. Inconclusive results are not listed. A structure can be active in one record and inactive in another. Activity calls are given as the source filed them. The call rests on the fitted dose curve; in most records, active means well fitted cell-killing curve with a large enough effect in the repeat runs; inconclusive means weak or mixed curves, or effect the other way; inactive means no such curve, though single readings can be large or run the other way.

assay: qHTS assay to identify aromatase inhibitors - cell viability counter screen (AID 743084); settings: MCF-7 aro ERE viability, CellTiter-Fluor, 24 h; series mostly up to 70.3 µM; activity change, negative = cytotoxicity: at the top concentration;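 further: cells stimulated with testosterone during compound exposure; nearly all actives have a fitted effect of over 55% in size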
On the % scale 0 is the no-effect control and ±100 the full control effect; potency means the concentration at half of the fitted maximal effect.

| Compound | activity change, negative = cytotoxicity | Potency |
| --- | --- | --- |
| CCCCOC(=O)CCC(=O)OCCCC | -0.378% (inactive) | – |
| CCOC(=O)C1OC1(C)c1ccccc1 (configuration not stated) | – | inactive |
| O=C1CC[C@@]2(O)[C@H]3Cc4ccc(O)c5c4[C@@]2(CCN3CC2CC2)[C@H]1O5 | 9.83% (inactive) | – |
| O=S(=O)(c1ccccc1)c1ccccc1 | 2.93% (inactive) | – |
| CCCCNC(=O)OCC#CI | – | 6.08 µM (active) and 17.2 µM (active) |
| CCCCCl | – | inactive |
| CC[N+]1(C)CCCC(OC(=O)C(O)(c2ccccc2)c2ccccc2)C1 (configuration not stated) | 5.97% (inactive) | – |
| CCCCCCCCP(=O)(O)O | -3.47% (inactive) | – |
| O=C(O)c1cc(Cl)ccc1Cl | 14.8% (inactive) | – |
| Cc1ccccc1 | – | inactive |
| C[C@]12C=CC3=C4CCC(=O)C=C4CC[C@H]3[C@@H]1CC[C@@H]2O | 3.95% (inactive) | – |
| Nc1ccccc1C(=O)OCCc1ccccc1 | -27.2% (inactive) | – |
| O=C(N[C@H]1CN2CCC1CC2)c1ccc2c(c1)OCCO2 | -4.59% (inactive) | – |
| CC(C)CCON=O | – | inactive |
| N#CC1(N=NC2(C#N)CCCCC2)CCCCC1 | -1.51% (inactive) | – |
| CCCN(CCOc1c(Cl)cc(Cl)cc1Cl)C(=O)n1ccnc1 | -4.34% (inactive) | – |
| CC(Oc1cccc(Cl)c1)C(=O)O (configuration not stated) | 21.2% (inactive) | – |
| CC(Cl)C(=O)O (configuration not stated) | -2.12% [at 95 µM] (inactive) | – |
| O=[N+]([O-])/C=C/c1ccccc1 | – | 31.1 µM (active) and 54.5 µM (active) |

| Compound | activity change, negative = cytotoxicity | Potency |
| --- | --- | --- |
| C[N+](C)(C)CCOC(=O)C(O)(c1ccccc1)c1ccccc1 | -0.92% (inactive) | – |
| C=CCc1ccc(OC(=O)Cc2ccccc2)c(OC)c1 | 7.32% (inactive) | – |
| CCc1cnc(C2=NC(C)(C(C)C)C(=O)N2)c(C(=O)O)c1 (configuration not stated) | – | inactive |
| FC(F)OC(F)(F)C(F)Cl (configuration not stated) | – | inactive |
| ClCc1ccccc1Cl | 9.48% [at 95 µM] (inactive) | – |
| OCCCl | 0.438% (inactive) | – |
| C=CCSSCC=C | 17.5% (inactive) | – |
| COc1ccccc1N1CCNCC1 | 9.7% (inactive) | – |
| O=C(NCNC(=O)NC1C(=O)NC(=O)N1CO)NC1C(=O)NC(=O)N1CO (configuration not stated) | – | inactive |
| Clc1ccc(Cl)c(Cl)c1 | – | inactive |
| CC(=O)NNc1ccccc1 | 11.7% (inactive) | – |
| COc1ccc2c(c1OC)C(=O)O[C@H]2[C@@H]1c2cc3c(cc2CCN1C)OCO3 | -0.629% (inactive) | – |
| CC(C)(C#N)C(C)(C)C#N | -14.6% [at 95 µM] (inactive) | – |
| Cc1ccc(N)c(C)c1 | -1.39% [at 95 µM] (inactive) | – |
| CCCC[P+](CC)(CCCC)CCCC (tested in a mixture with another compound) | 0.752% [at 95 µM] (inactive) | – |
| C[N+]1(CCF)[C@@H]2CC[C@H]1CC(OC(=O)C(O)(c1ccccc1)c1ccccc1)C2 (some centres not stated) | 6.98% (inactive) | – |
| O=C(O)C(Cl)(Cl)Br | 11.6% [at 95 µM] (inactive) | – |
| C[Si](Cn1cncn1)(c1ccc(F)cc1)c1ccc(F)cc1 | – | 63.1 µM (active) and inactive |
